Assay [1] deals with Retinoic acid receptor RXR-alpha (Homo sapiens) (UniProt P19793). Briefly: OT_NURR1_NURR1RXRa_1440: Odyssey Thera (OT) 24-hour HEK293T Protein Complementation Assay for Nurr1/retinoid X receptor (RXR) (AID 2283386; active = hit-call score of the fitted dose curve at least 0.9, where 1 is the maximum). In a few lines:
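Fluorescence PCA read-out; HEK293T; 24 h post-dose; bait/prey fused to reporter fragments; gain-of-signal fit vs DMSO negative control.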

In assay [2] the target is Peroxisome proliferator-activated receptor gamma (Homo sapiens) (UniProt P37231). Briefly: OT_PPARg_PPARgSRC1_0480: Odyssey Thera (OT) 8-hour Protein-Complementation Assay for Peroxisome Proliferator-activated Receptor Gamma / SRC-1 Co-activator (AID 2283387; active = hit-call score of the fitted dose curve at least 0.9, where 1 is the maximum). The procedure, abridged: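 HEK293T transiently transfected with PPARg and SRC-1 fused to Venus YFP fragments, compounds 8 h at 37C. Fixed, Draq5-stained cells imaged; nuclear/cytoplasmic 488 nm fluorescence ratio over at least 350 cells per image; gain fitted versus DMSO.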

For assay [3] the target is unchanged. Briefly: OT_PPARg_PPARgSRC1_1440: Odyssey Thera (OT) 24-hour Protein-Complementation Assay for Peroxisome Proliferator-activated Receptor Gamma/ SRC-1 Co-activator (AID 2283388; active = hit-call score of the fitted dose curve at least 0.9, where 1 is the maximum). In a few lines: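 HEK293T cells transiently transfected with PPARg and SRC-1 fused via (Gly4Ser)2 linker to split Venus YFP fragments (IFP1/IFP2) were dosed 24 h; fixed, Draq5-stained, imaged at 488/635 nm; nuclear/cytoplasmic fluorescence ratio scored versus DMSO baseline, gain-of-signal.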

The nature of assay [4]: CEETOX_H295R_11DCORT: CeeTox H295R High-throughput Steroidogenesis Assay for 11-Deoxycortisol (11DCORT) (AID 2283432). Conditions: actives raise or lower the signal. The procedure, abridged:
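H295R cells prestimulated 48 h with 10 uM forskolin, then exposed 48 h to chemical in 0.1% DMSO. 11-Deoxycortisol in medium quantified by HPLC-MS/MS after MTBE extraction; bidirectional fit versus DMSO. MTT viability read in same wells.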

A short description of assay [5]: CEETOX_H295R_OHPREG: CeeTox H295R High-throughput Steroidogenesis Assay for OH-Pregnenolone (OHPREG) (AID 2283434). Conditions: actives raise or lower the signal. In a few lines: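 Secreted 17alpha-hydroxypregnenolone measured by HPLC-MS/MS after liquid-liquid extraction. Human adrenal H295R cells received 48 h forskolin (10 uM) stimulation before 48 h chemical exposure at 0.1% final DMSO; MTT viability in same wells; bidirectional fit against DMSO.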

Assay [6] is described as follows: CEETOX_H295R_OHPROG: CeeTox H295R High-throughput Steroidogenesis Assay for OH-Progesterone (OHPROG) (AID 2283435).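 Note: 17alpha-hydroxyprogesterone secreted into medium measured by HPLC-MS/MS.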 The conditions noted are these: actives raise or lower the signal. The procedure, abridged: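 HPLC-MS/MS quantification of 17alpha-hydroxyprogesterone secreted by H295R cells after 48 h chemical exposure, following 48 h 10 uM forskolin prestimulation. Gain or loss of signal fitted relative to DMSO. Viability checked by MTT in the same wells.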

Assay [7] can be described thus: CEETOX_H295R_CORTIC: CeeTox H295R High-throughput Steroidogenesis Assay for Corticosterone (CORTIC) (AID 2283437). The conditions noted are these: actives raise or lower the signal. In a few lines:
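Medium corticosterone was quantified by tandem mass spectrometry following 48 hours of chemical exposure (0.1% DMSO) in human H295R cells previously stimulated 48 hours with 10 uM forskolin. Viability checked by MTT; chemicals diluted and retested when viability fell below 70%.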

A short description of assay [8]: CEETOX_H295R_CORTISOL: CeeTox H295R High-throughput Steroidogenesis Assay for Cortisol (AID 2283438).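 Note: cortisol secreted into medium quantified by LC-MS/MS.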 The conditions noted are these: actives raise or lower the signal. In a few lines:
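Read-out: cortisol in culture medium by reverse-phase C18 HPLC with ESI-positive tandem MS, after MTBE liquid-liquid extraction. Cells: human adrenal H295R, forskolin-primed (10 uM, 48 h) before 48 h chemical exposure in 0.1% DMSO.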

Assay [9] is described as follows: CEETOX_H295R_DOC: CeeTox H295R High-throughput Steroidogenesis Assay for DOC (AID 2283439). Conditions: actives raise or lower the signal. The procedure, abridged: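 Human adrenocortical H295R cells, passages up to 10, received 10 uM forskolin for 48 h before chemical addition. After another 48 h exposure in 0.1% DMSO, secreted DOC was measured by LC-MS/MS, with gain or loss fitted against DMSO controls.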

The nature of assay [10]: CEETOX_H295R_PROG: CeeTox H295R High-throughput Steroidogenesis Assay for Progesterone (PROG) (AID 2283442). The conditions noted are these: actives raise or lower the signal. In a few lines: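 H295R human adrenal cells were prestimulated with 10 uM forskolin for 48 h, then exposed to test chemical (0.1% DMSO final) for 48 h. Medium progesterone was MTBE-extracted and quantified by HPLC-MS/MS, with bidirectional fitting against DMSO.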

Read-out in assay [11]: Tumor necrosis factor receptor superfamily member 6 (Homo sapiens) (UniProt P25445)
Briefly: LTEA_HepaRG_FAS: Life Technologies and Expression Analysis (LTEA) Assay for Fas cell surface death receptor (FAS) using HepaRG (AID 2283447). The conditions noted are these: mRNA level, 48 h; actives raise or lower the signal. The procedure, abridged:
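FAS transcript level was measured by TaqMan qRT-PCR against three housekeeping genes after 48 h chemical exposure. Cells were HepaRG, 0.5% DMSO vehicle, with a top concentration of 100 uM and half-log dilutions over eight points, in duplicate.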

Read-out in assay [12]: Cyclin D2 (CCND2), CCND2 (gene 894)
Briefly: LTEA_HepaRG_CCND2: Life Technologies and Expression Analysis (LTEA) Assay for Cyclin D2 (CCND2) using HepaRG (AID 2283449). The conditions noted are these: mRNA level, 48 h; actives raise or lower the signal. The procedure, abridged: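 CCND2 transcript levels, quantified by qRT-PCR and normalised to three housekeeping genes, were fitted bidirectionally against 0.5% DMSO. HepaRG cultures were dosed 48 h in duplicate with an 8-point half-log series up to 100 uM.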

Read-out in assay [13]: Cyclin Dependent Kinase Inhibitor 1A (CDKN1A), CDKN1A (gene 1026)
Briefly: LTEA_HepaRG_CDKN1A: Life Technologies and Expression Analysis (LTEA) Assay for Cyclin Dependent Kinase Inhibitor 1A (CDKN1A) using HepaRG (AID 2283450). Conditions: mRNA level, 48 h; actives raise or lower the signal. In a few lines:
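Differentiated human HepaRG cells, pre-cultured 48 h, were exposed in duplicate for 48 h in serum-free induction medium to eight half-log concentrations up to 100 uM (0.5% DMSO). CDKN1A mRNA was measured by qRT-PCR, normalized to ACTB/GAPDH/POLR2A, bidirectionally fitted versus DMSO.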

Read-out in assay [14]: catalase (CAT), CAT (gene 847)
Briefly: LTEA_HepaRG_CAT: Life Technologies and Expression Analysis (LTEA) Assay for catalase (CAT) using HepaRG (AID 2283452). The conditions noted are these: mRNA level, 48 h; actives raise or lower the signal. The procedure, abridged: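 Expression of CAT was quantified by TaqMan qRT-PCR with ACTB/GAPDH/POLR2A normalization after 48 h chemical exposure of HepaRG. Eight-point half-log series, top 100 uM, in 0.5% DMSO; gain or loss fitted against vehicle.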

Read-out in assay [15]: Cyclin D1 (CCND1), CCND1 (gene 595)
Briefly: LTEA_HepaRG_CCND1: Life Technologies and Expression Analysis (LTEA) Assay for Cyclin D1 (CCND1) using HepaRG (AID 2283451).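 For AC50: TaqMan qRT-PCR transcript level normalised to ACTB GAPDH and POLR2A housekeeping genes.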 Conditions: mRNA level, 48 h; actives raise or lower the signal. In a few lines: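 Differentiated human HepaRG cells in serum-free induction medium were exposed 48 h to eight half-log concentrations up to 100 uM in 0.5% DMSO; mRNA quantified by TaqMan qRT-PCR, normalized to ACTB, GAPDH, POLR2A, fitted bidirectionally versus DMSO.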

Read-out in assay [16]: Fatty acid synthase (Homo sapiens) (UniProt P49327)
Briefly: LTEA_HepaRG_FASN: Life Technologies and Expression Analysis (LTEA) Assay for Fatty Acid Synthase (FASN) using HepaRG (AID 2283448). The conditions noted are these: mRNA level, 48 h; actives raise or lower the signal. The procedure, abridged:
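HepaRG, 48 h exposure, 8-pt half-log series top 100 uM, 0.5% DMSO vehicle, duplicates. Readout: FASN transcript by Fluidigm qRT-PCR; housekeeping-normalized; bidirectional curve fit vs DMSO baseline.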

Assay [17] deals with Retinoic acid receptor RXR-alpha (Homo sapiens) (UniProt P19793). Briefly: OT_NURR1_NURR1RXRa_0480: Odyssey Thera (OT) 8-hour HEK293T Protein Complementation Assay for Nurr1/retinoid X receptor (RXR) (AID 2283385; active = hit-call score of the fitted dose curve at least 0.9, where 1 is the maximum). The procedure, abridged:
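Read-out: fluorescence from protein-fragment complementation between Nurr1 and RXRα in human HEK293T cells, 8 h after dosing. DMSO served as negative control; increased signal counted as activity.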

As a reminder, the AC50 is the midpoint of the concentration-response curve, whichever way the signal moves.

The structures appear in SMILES notation. Values joined by “and” are separate entries in the source; they are usually repeats but may differ in a detail not shown here. Identical values can stand only once. Inconclusive results are not listed. Active and inactive are the calls of the source. Rule for the calls, unless noted: active = hit-call score of the fitted dose curve at least 0.9, where 1 is the maximum; inactive = score below 0.9.

Chain of Peroxisome proliferator-activated receptor gamma (Homo sapiens) (P37231 whole entry, looked up, the tested form may be a part): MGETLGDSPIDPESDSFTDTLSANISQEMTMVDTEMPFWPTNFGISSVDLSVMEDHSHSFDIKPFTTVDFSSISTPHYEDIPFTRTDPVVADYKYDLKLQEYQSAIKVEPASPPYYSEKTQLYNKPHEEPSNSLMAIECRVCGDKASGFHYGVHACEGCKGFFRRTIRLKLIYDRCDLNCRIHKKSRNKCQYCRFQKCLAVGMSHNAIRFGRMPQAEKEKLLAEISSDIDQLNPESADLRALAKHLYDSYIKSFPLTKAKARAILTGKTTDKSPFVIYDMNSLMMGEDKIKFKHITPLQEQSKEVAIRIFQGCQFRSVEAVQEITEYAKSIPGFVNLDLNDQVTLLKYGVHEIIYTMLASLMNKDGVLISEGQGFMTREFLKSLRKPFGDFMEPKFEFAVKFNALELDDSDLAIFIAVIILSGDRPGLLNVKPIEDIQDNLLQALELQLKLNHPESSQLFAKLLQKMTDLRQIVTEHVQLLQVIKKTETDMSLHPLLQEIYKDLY
Chain of Retinoic acid receptor RXR-alpha (Homo sapiens) (P19793 whole entry, looked up, the tested form may be a part): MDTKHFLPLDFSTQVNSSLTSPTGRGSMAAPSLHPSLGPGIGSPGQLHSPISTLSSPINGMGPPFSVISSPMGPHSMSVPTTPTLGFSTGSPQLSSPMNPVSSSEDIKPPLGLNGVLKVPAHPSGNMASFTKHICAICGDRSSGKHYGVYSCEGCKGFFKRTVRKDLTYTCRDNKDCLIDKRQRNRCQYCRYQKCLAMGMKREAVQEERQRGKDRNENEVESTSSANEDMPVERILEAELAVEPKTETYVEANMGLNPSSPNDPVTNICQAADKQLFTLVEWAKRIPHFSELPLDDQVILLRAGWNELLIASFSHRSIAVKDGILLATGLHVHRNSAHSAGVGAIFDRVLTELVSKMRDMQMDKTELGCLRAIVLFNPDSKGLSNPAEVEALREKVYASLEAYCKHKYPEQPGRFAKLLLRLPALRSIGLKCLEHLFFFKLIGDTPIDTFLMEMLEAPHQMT
Chain of Fatty acid synthase (Homo sapiens) (P49327 whole entry, looked up): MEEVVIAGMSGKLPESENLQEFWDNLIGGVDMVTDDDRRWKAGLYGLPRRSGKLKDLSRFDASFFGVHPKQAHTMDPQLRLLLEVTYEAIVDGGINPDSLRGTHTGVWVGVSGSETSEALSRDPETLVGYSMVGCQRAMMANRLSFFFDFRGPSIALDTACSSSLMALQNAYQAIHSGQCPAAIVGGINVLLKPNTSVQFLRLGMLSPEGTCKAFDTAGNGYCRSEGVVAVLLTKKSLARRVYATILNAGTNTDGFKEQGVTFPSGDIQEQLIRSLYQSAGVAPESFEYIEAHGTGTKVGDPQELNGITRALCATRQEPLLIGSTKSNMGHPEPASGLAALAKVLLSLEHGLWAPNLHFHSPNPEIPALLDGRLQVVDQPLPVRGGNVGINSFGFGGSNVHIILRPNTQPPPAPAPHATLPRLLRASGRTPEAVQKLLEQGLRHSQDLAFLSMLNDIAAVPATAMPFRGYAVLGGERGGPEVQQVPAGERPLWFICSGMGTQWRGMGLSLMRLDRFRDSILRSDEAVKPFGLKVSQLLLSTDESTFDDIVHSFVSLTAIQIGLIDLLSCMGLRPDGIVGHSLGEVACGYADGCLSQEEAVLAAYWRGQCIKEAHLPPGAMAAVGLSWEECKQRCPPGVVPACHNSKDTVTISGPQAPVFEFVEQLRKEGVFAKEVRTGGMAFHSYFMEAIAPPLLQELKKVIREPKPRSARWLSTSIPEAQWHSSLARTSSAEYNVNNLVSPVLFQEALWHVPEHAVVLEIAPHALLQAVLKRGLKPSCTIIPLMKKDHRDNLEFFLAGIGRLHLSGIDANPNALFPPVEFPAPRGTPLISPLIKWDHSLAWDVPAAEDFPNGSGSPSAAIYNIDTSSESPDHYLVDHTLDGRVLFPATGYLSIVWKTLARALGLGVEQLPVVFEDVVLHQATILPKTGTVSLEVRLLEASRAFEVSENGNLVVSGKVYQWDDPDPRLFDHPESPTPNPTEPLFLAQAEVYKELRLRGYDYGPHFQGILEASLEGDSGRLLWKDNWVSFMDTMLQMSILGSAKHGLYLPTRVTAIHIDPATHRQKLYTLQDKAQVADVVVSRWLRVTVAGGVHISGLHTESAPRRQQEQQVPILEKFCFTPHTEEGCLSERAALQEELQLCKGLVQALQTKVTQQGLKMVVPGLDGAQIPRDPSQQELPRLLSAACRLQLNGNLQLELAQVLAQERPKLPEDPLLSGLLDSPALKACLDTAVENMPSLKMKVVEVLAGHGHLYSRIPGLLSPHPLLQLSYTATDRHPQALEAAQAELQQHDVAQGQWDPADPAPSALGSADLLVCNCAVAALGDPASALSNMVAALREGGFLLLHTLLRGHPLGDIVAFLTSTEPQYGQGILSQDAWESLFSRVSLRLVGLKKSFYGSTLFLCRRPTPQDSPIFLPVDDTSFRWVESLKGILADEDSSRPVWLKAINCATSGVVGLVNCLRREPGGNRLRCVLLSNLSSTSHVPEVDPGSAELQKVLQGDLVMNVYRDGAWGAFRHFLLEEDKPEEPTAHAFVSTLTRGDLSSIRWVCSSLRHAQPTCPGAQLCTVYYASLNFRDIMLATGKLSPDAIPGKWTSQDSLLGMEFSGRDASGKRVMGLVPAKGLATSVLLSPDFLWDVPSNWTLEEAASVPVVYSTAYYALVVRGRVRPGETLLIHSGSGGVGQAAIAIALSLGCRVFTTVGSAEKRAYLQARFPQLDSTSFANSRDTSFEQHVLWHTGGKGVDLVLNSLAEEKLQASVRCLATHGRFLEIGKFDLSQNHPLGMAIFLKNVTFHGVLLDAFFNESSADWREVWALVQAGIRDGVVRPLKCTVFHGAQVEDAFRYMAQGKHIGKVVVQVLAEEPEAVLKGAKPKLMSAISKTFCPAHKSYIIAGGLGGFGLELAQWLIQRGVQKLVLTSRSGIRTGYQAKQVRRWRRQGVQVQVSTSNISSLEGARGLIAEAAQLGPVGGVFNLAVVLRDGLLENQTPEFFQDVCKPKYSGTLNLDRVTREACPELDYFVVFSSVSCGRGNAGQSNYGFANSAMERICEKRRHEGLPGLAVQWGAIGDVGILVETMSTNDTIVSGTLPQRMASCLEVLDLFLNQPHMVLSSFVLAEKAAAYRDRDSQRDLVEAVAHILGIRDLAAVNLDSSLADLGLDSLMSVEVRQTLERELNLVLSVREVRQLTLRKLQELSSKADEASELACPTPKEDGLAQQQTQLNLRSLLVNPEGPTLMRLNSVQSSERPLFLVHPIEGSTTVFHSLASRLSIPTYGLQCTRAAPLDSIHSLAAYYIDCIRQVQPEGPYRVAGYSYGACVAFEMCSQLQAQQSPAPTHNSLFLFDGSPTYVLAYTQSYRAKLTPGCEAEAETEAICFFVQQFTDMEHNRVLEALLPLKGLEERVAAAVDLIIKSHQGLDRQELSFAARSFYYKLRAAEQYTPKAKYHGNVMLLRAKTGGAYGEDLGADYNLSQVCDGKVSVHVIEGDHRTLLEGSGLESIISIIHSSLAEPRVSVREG

With `CC(C)(O)c1coc(S(=O)(=O)NC(=O)Nc2c3c(cc4c2CCC4)CCC3)c1`, the call in assay [1], in assay [2], in assay [3], in [4], in [5] and in assay [7] was inactive. Further, the molecule was called inactive in assay [8], in assay [11], in assay [12], in assay [13] and in [14]. Further, the AC50 is 10.4 µM (active) in assay [6], 25.2 µM (active) in [9] and 19.4 µM (active) in [10].

For `C[C@](N)(Cc1ccc(O)c(O)c1)C(=O)O`, the call in [1], in assay [2], in assay [3], in assay [10], in [11] and in assay [12] was inactive. Also, the molecule was called inactive in [13], in assay [15] and in assay [14].

For the molecule `O=C(NS(=O)(=O)/C=C/c1ccccc1)c1ccc(F)cc1Cl`, the figures for the AC50 in [1] and in assay [3] were 15.2 µM (active) and 50 µM (active), respectively. Besides, the call in [2], in assay [11], in assay [16], in assay [12], in [13] and in assay [15] was inactive. The result in assay [14] was inactive.

As to `COCCOc1cc2cc(C(=O)NC3CCN(C(C)C)CC3)n(CC(=O)Nc3ccc(Cl)cn3)c2cn1`, the result in [17], in assay [1], in [11], in assay [12] and in [13] was inactive. Besides, the concentration at half-maximal activity (AC50) in [15] and in assay [14] was 45 µM (active) throughout.

With `CCN(C(=O)c1cc(C)cc(OC[C@H](C)Nc2ccncc2)c1)C(C)C`, the result in [2], in assay [3] and in [13] was inactive. The AC50 in assay [11] was 8.02 µM (active); in assay [14] it was 33.8 µM (active).

Regarding `CN(C)c1ccc(N=NS(=O)(=O)O)cc1`, the outcome in [11], in assay [16], in assay [13], in assay [15] and in [14] was inactive.

Take `Cc1ccc(S(=O)(=O)O)cc1C`: the molecule was classed as inactive in assay [1], in [2], in assay [3], in assay [11], in assay [13] and in assay [14].

For the molecule `C1=CCCC=CCCC=CCC1`, the outcome in assay [1], in [2], in assay [3], in assay [11], in assay [12] and in [13] was inactive. The outcome in assay [14] was inactive.

Regarding `O=C(OC[C@H]1O[C@@H](OC(=O)c2cc(O)c(O)c(OC(=O)c3cc(O)c(O)c(O)c3)c2)[C@H](OC(=O)c2cc(O)c(O)c(OC(=O)c3cc(O)c(O)c(O)c3)c2)[C@@H](OC(=O)c2cc(O)c(O)c(OC(=O)c3cc(O)c(O)c(O)c3)c2)[C@@H]1OC(=O)c1cc(O)c(O)c(OC(=O)c2cc(O)c(O)c(O)c2)c1)c1cc(O)c(O)c(OC(=O)c2cc(O)c(O)c(O)c2)c1`, the values for the AC50 in assay [1], in assay [11] and in assay [14] were 15.2 µM (active), 7.03 µM (active) and 15.2 µM (active), respectively. Besides, the molecule was classed as inactive in assay [2], in assay [3], in assay [12] and in assay [13].

Consider `CCc1cc(SCc2sc(-c3ccc(C(F)(F)F)cc3)nc2CN2CCN(c3ccc(OC)cc3)CC2)ccc1OCC(=O)O`, for which the AC50 was 345 nM (active) and 1.09 µM (active) in [2]; 723 nM (active) and 1.02 µM (active) in assay [3]; 26.2 µM (active) in assay [11]; 71.3 µM (active) in assay [16]; 85.4 µM (active) in assay [13]; 93.7 µM (active) in [14].

For the molecule `CCCN(C1CCN(C(=O)C2CCNCC2)CC1)[C@@H]1CCc2ccc(OC)cc2C1`, the values for the AC50 in [1], in assay [15] and in [14] were 64.8 µM (active), 50 µM (active) and 50.1 µM (active), respectively. In addition, the outcome in assay [2], in assay [3], in assay [11], in assay [12] and in assay [13] was inactive.

Consider `O=C(O)CC(O)C(=O)O` (stereo unspecified), for which the call in assay [1], in assay [2], in assay [3], in assay [11], in [16] and in assay [13] was inactive. Further, the call in assay [15] and in [14] was inactive.

In the case of `COc1ccc2sc(C(=O)Nc3nnn[nH]3)c(OC(C)C)c2c1`, the call in assay [2], in assay [3] and in assay [12] was inactive. For the same molecule, the concentration at half-maximal activity (AC50) in assay [11] is 63.8 µM (active); in assay [16], 89.1 µM (active); in [13], 50 µM (active); in assay [15], 13.1 µM (active); in assay [14], 81.3 µM (active).

For the molecule `CCCCCCc1ccc(O)cc1O`, the call in assay [2], in assay [3], in [11], in assay [12], in assay [13] and in assay [15] was inactive. Besides, the molecule was called inactive in assay [14].

Source of the values: PubChem BioAssay (EPA / NIEHS).
